Measurements: PubChem BioAssay (EPA / NIEHS)
Inconclusive results are not listed. Where a structure was tested more than once in an assay, its records may differ in their call. Activity calls are given as the source filed them. The calls were made as follows, unless noted: active = hit-call score of the fitted dose curve at least 0.9, where 1 is the maximum; inactive = score below 0.9.

What was measured:
[1] = TOX21_p53_BLA_p4_viability: Viability Assessment in the Tox21 HCT-116 p53 Agonism Beta-lactamase Assay, Phase 4 (AID 2283597; active = hit-call score of the fitted dose curve at least 0.9, where 1 is the maximum;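 also: hits lower the luminescence signal meaning cytotoxicity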)
Method in brief: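 We seeded HCT116 p53 reporter cells at 4000/well and waited 5 h. We then added compounds in DMSO at a 217-fold dilution and incubated for 16 h. Viability was read as CellTiter-Glo luminescence after 30 min at RT.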

[2] = target: Cellular tumor antigen p53 (Homo sapiens) (UniProt P04637); assay: TOX21_p53_BLA_p3_ratio: Tox21 HCT-116 p53 Agonism Beta-lactamase Assay, Ratio, Phase 3 (AID 2283596; active = hit-call score of the fitted dose curve at least 0.9, where 1 is the maximum)
Method in brief: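 HCT116 p53-bla cells (4000/well) given compound in DMSO (217-fold dilution) after 5 h, incubated 16 h at 37C. CCF4-AM substrate 2 h at room temperature; 460/530 nm emission ratio, gain fitted against DMSO.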

[3] = IUF_NPC1b_proliferation_BrdU_72hr: Leibniz Research Institute for Environmental Medicine (IUF) 72-hour Neural Progenitor Cell Bromodeoxyuridine (BrdU) Proliferation Assay (NPC1b) (AID 2284207)
Method in brief: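 Proliferation of primary human neural progenitor cells: 72 h compound treatment at 37C, 5% CO2, pH 7.2-7.6, in EGF/FGF-containing medium. Readout is BrdU uptake (last 16 h) by chemiluminescent ELISA, normalised to DMSO.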

[4] = IUF_NPC2c_oligodendrocyte_migration_120hr: Leibniz Research Institute for Environmental Medicine (IUF) 120-hour Neural Progenitor Cell Migration Assay for Oligodendrocyte Migration (NPC2c) (AID 2284297);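 also: O4-positive oligodendrocyte migration distance divided by radial glia migration distance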
Method in brief: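 hNPC spheres (GW 16-19 cortex), PDL/laminin, DMEM/F12 3:1 + 1% N2, 37C. Dosing day 0–5, half feed day 3, DMSO ≤0.1%. Fixed 120 h; O4 ICC + Hoechst, HCI. Readout: mean oligodendrocyte distance from sphere edge / radial glia distance.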

[5] = IUF_NPC2a_radial_glia_migration_120hr: Leibniz Research Institute for Environmental Medicine (IUF) 120-hour Neural Progenitor Cell Migration Assay for Radial Glia Migration (NPC2a) (AID 2284298)
Method in brief: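 Hoechst-stained nuclei imaged at 120 h; algorithm maps sphere core by densest nuclei, sets migration edge at density threshold, gives radial glia migration distance (um) per well vs DMSO. hNPC spheres (0.3 mm), PDL/laminin, DMEM/F12 3:1 + 1% N2.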

[6] = IUF_NPC2a_radial_glia_migration_72hr: Leibniz Research Institute for Environmental Medicine (IUF) 72-hour Neural Progenitor Cell Migration Assay for Radial Glia Migration (NPC2a) (AID 2284299)
Method in brief: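 Human fetal cortex (GW 16-19) neural progenitor spheres, 0.3 mm, plated on poly-D-lysine/laminin in N2 differentiation medium with compound from day 0. Radial glia migration distance (um, sphere core edge to migration edge) measured manually in four directions on 72 h brightfield images; well mean used.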

[7] = IUF_NPC2b_neuronal_migration_120hr: Leibniz Research Institute for Environmental Medicine (IUF) 120-hour Neural Progenitor Cell Migration Assay for Neuron Migration (NPC2b) (AID 2284300)
Method in brief: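 hNPC spheres, PDL/laminin, DMEM:F12 3:1 + 1% N2, 37C/5% CO2; 7 concentrations + solvent control (DMSO ≤0.1%), 5 d exposure, half-feed day 3. Fix 120 h, TUBB3 ICC, HCI: mean neuron migration distance ÷ glia distance.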

[8] = IUF_NPC3_neuronal_differentiation_120hr: Leibniz Research Institute for Environmental Medicine (IUF) 120-hour Neuronal Differentiation Assay (NPC3) (AID 2284301)
Method in brief: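 Single 0.3 mm neurospheres from human fetal cortex were plated in differentiation medium containing test compound. Medium was half-replaced on day 3. After 120 h cells were fixed, immunostained and imaged, and neuronal fraction was scored against DMSO control.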

[9] = IUF_NPC2-5_cytotoxicity_72hr: Cytotoxicity Assessment at 72 hours in the Leibniz Research Institute for Environmental Medicine (IUF) Neural Progenitor Cell Migration and Differentiation Assay for Cytotoxicity (NPC2-5) (AID 2284306; active = hit-call score of the fitted dose curve at least 0.9, where 1 is the maximum;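 also: LDH release into supernatant measured by resorufin fluorescence marking membrane damage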)
Method in brief: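 Membrane integrity loss was scored from fluorescence (RFU) of resorufin generated by LDH in culture supernatant, 72 h after dosing. Differentiating human progenitor spheres received seven serial compound concentrations alongside a solvent control.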

[10] = IUF_NPC2-5_cytotoxicity_120hr: Cytotoxicity Assessment at 120 hours in the Leibniz Research Institute for Environmental Medicine (IUF) Neural Progenitor Cell Migration and Differentiation Assay (NPC2-5) (AID 2284307; active = hit-call score of the fitted dose curve at least 0.9, where 1 is the maximum)
Method in brief: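 hNPC spheres on PDL/laminin, N2 medium, 37C; 7 concs + solvent control, DMSO ≤0.1%; 5-day exposure, half medium changed day 3. LDH in supernatant at 120 h, resazurin→resorufin fluorescence, gain-of-signal.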

[11] = IUF_NPC2-5_cell_number_120hr: Cell Number Assessment at 120 hours in the Leibniz Research Institute for Environmental Medicine (IUF) Neural Progenitor Cell Migration and Differentiation Assay (NPC2-5) (AID 2284308);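 also: count of Hoechst-stained nuclei in migration zone around plated human neural progenitor spheres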
Method in brief: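 Hoechst-stained nuclei within the migration area were counted by automated high content imaging after 120 h. Single hNPC spheres differentiated on poly-D-lysine/laminin in DMEM/F12 (3:1) with 1% N2, compound present throughout, DMSO ≤0.1%.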

[12] = IUF_NPC2-5_viability_120hr: Viability Assessment at 120 hours in the Leibniz Research Institute for Environmental Medicine (IUF) Neural Progenitor Cell Migration and Differentiation Assay (NPC2-5) (AID 2284312)
Method in brief: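 Alamar blue resorufin fluorescence read after 5 days of differentiation, with compound present from day 0 and replenished at day 3. Primary hNPC spheres on laminin-coated plates, 37C; seven concentrations plus solvent control, fitted against DMSO.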

[13] = CCTE_Shafer_MEA_dev_bursting_electrodes_number: CCTE's Neural Network Formation Assay for Number of Bursting Electrodes, Shafer Lab (AID 2284043; active = hit-call score of the fitted dose curve at least 0.9, where 1 is the maximum;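 as to AC50: potency is for loss of bursting electrodes relative to DMSO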)
Method in brief: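 Read-out is the per-well number of electrodes bursting at least once every 2 minutes, recorded on days 5, 7, 9 and 12 and collapsed by trapezoidal area under the curve. Cultures were primary rat cortical neurons on MEA plates, treated continuously from plating.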

[14] = CCTE_Shafer_MEA_dev_AB: CCTE's Alamar Blue Assay for Cytotoxicity in the Neural Network Formation Assay, Shafer Lab (AID 2284083; active = hit-call score of the fitted dose curve at least 0.9, where 1 is the maximum;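 also: resazurin reduction fluorescence as viability of cultured neurons; twelve days of exposure from plating with re-dosing on DIV 5 and 9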)
Method in brief: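 Rat cortical primary cultures, 1.5 x 10^5 cells/well on MEA; continuous compound exposure over 12 days of network development, re-dosed with full medium change DIV 5 and 9. Alamar Blue fluorescence; loss of signal = cytotoxicity vs DMSO baseline.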

[15] = CCTE_Mundy_HCI_Cortical_Synap_Neur_Matur_NeuriteSpotCountPerNeuriteLength: CCTE's Synaptogenesis and Neurite Maturation Assay in rat cortical cells for Neurite Spot Count per Neurite Length, Mundy Lab (AID 2284210)
Method in brief: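 Primary rat cortical neurons, compound exposure DIV 7–12, 288.33 h endpoint. Hoechst, anti-MAP2 and anti-synaptophysin labelling; neurite-associated puncta per neurite length scored by automated imaging relative to DMSO controls.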

[16] = CCTE_Mundy_HCI_Cortical_NOG_NeuriteLength: CCTE's Neurite Outgrowth Assay in rat cortical cells for Neurite Length, Mundy Lab (AID 2284213);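 as to AC50: neurites imaged about 48 to 50 h after chemical exposure began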
Method in brief: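 Neurite length was read by high-content imaging of βIII-tubulin-labelled neurites in rat primary cortical cultures. Activity was fitted relative to DMSO.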

[17] = CCTE_Mundy_HCI_Cortical_Synap_Neur_Matur_NeuriteLength: CCTE's Synaptogenesis and Neurite Maturation Assay in rat cortical cells for Neurite Length, Mundy Lab (AID 2284214)
Method in brief: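 Rat primary cortical cells were plated, treated with AraC at DIV 5 to arrest glial growth, then chemical-dosed with media change at DIV 7 through DIV 12. Fixed cells stained for MAP2, synaptophysin and Hoechst; neurite length quantified by high-content imaging.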

[18] = CCTE_Mundy_HCI_Cortical_Synap_Neur_Matur_NeuriteSpotCountPerNeuron: CCTE's Synaptogenesis and Neurite Maturation Assay in rat cortical cells for Neurite Spot Count per Neuron Count, Mundy Lab (AID 2284215)
Method in brief: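 Read-out: neurite-associated synaptophysin puncta per neuron, imaged by high-content analysis after MAP2, synaptophysin and Hoechst staining. Rat primary cortical cultures, dosed DIV 7 through DIV 12; DMSO served as baseline.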

[19] = CCTE_Mundy_HCI_Cortical_Synap_Neur_Matur_SynapseCount: CCTE's Synaptogenesis and Neurite Maturation Assay in rat cortical cells for Synapse Count, Mundy Lab (AID 2284218)
Method in brief: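 Rat primary cortical cells in 96-well plates received AraC at DIV 5 and were dosed with chemicals at DIV 7 with media change, through DIV 12 (288.33 h). Synapses per neuron counted by high-content imaging of MAP2/synaptophysin/Hoechst staining, versus DMSO baseline.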

[20] = CCTE_Mundy_HCI_Cortical_Synap_Neur_Matur_CellBodySpotCount: CCTE's Synaptogenesis and Neurite Maturation Assay in rat cortical cells for Cell Body Spot Count, Mundy Lab (AID 2284223)
Method in brief: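 Read-out: cell body-associated synaptophysin puncta per neuron, imaged after MAP2, synaptophysin and Hoechst staining. Rat cortical cells, AraC DIV 5, chemical dosing DIV 7, fixation DIV 12. Activity fitted in positive direction relative to DMSO baseline.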

Measured: AC50

Chain of Cellular tumor antigen p53 (Homo sapiens) (P04637 whole entry, looked up): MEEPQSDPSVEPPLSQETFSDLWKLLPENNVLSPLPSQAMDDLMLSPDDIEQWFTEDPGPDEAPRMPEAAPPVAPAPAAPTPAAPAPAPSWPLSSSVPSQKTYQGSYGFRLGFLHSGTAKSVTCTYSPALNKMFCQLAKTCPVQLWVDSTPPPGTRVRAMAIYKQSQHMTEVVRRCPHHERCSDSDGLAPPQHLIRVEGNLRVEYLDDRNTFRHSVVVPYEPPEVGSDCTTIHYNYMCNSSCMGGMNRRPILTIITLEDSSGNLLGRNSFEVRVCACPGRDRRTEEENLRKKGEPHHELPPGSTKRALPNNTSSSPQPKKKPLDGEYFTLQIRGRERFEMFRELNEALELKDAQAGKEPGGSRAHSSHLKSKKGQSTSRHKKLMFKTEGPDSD

CC(C)NC(C)Cc1ccc(I)cc1 (stereo not given)
inactive: [1]

COc1ccc2c3c1O[C@H]1[C@@H](O)C=C[C@H]4[C@@H](C2)N(C)CC[C@@]341
inactive: [1]

O=C=NC1CCCCC1
inactive: [1]

CCCCCCCCCBr
inactive: [2]

CCCCCCCCCC(=O)O[C@H]1CC[C@H]2[C@@H]3CCC4=CC(=O)CC[C@@H]4[C@H]3CC[C@]12C
inactive: [2]

NC(=O)C(Cl)Cl
inactive: [1]

CCN[C@@H](C)Cc1ccccc1
inactive: [1]

O=c1[nH]c2ccccc2n1CCCN1CCC(n2c(=O)[nH]c3cc(Cl)ccc32)CC1
inactive: [2]

O=NN(CCO)CCO
inactive: [2] | [1]

C[C@H](N)[C@H](O)c1ccc(O)c(O)c1
inactive: [2]

CCc1cc(OC)c(C[C@H](C)N)cc1OC
inactive: [1]

Clc1cccc(N2CCNCC2)c1
inactive: [2] | [1]

C[N+](C)(C)CCCl
inactive: [2]

CCCC[N+]1(C)[C@@H]2CC(OC(=O)[C@H](CO)c3ccccc3)C[C@H]1[C@@H]1O[C@@H]12 (stereo not given in full)
inactive: [2]

Cc1cc(OC(=O)N(C)C)nn1C(=O)N(C)C
inactive: [1]

CN(C)CCc1c[nH]c2cccc(O)c12
inactive: [2]

C[C@@H]1[C@H]2Cc3ccc(O)cc3[C@]1(C)CCN2C
inactive: [1]

CC1(C)S[C@@H]2[C@H](N)C(=O)N2[C@H]1C(=O)O
inactive: [1]

N#CCCl
inactive: [1]

COc1cc(CC(C)N)cc(OC)c1OC (stereo not given)
inactive: [1]

CCN(CC)C(=O)N[C@@H]1C=C2c3cccc4[nH]cc(c34)C[C@@H]2N(C)C1
inactive: [2]

CC(=O)CC(c1ccc(Cl)cc1)c1c(O)c2ccccc2oc1=O (stereo not given)
inactive: [1]

COP(N)(=S)Oc1ccccc1C(=O)OC(C)C (stereo not given)
inactive: [2] | [1]

COc1ccc2c3c1O[C@H]1[C@H](O)CC[C@H]4[C@@H](C2)N(C)CC[C@@]341
inactive: [2]

CCCCCBr
inactive: [1]

CCNCC(O)c1cccc(O)c1 (stereo not given)
inactive: [2]

CCCC(C)(COC(N)=O)COC(=O)NC1CC1 (stereo not given)
inactive: [2]

CN[C@@H](C)[C@H](O)c1ccccc1
inactive: [2]

CC(=O)[C@@]1(O)CC[C@H]2[C@@H]3CCC4=CC(=O)CC[C@]4(C)C3(F)[C@@H](O)C[C@@]21C (stereo not given in full)
inactive: [1]

CC1CCCC1
inactive: [2]

CC[C@@H](CO)NC(=O)[C@@H]1C=C2c3cccc4c3c(cn4C)C[C@H]2N(C)C1
inactive: [2]

CCN(CC)CCN1C(=O)CN=C(c2ccccc2F)c2cc(Cl)ccc21
inactive: [1]

CC(C)CCC(=O)O[C@H]1CC[C@H]2[C@@H]3CCC4=CC(=O)CC[C@]4(C)[C@H]3CC[C@]12C
inactive: [2]

CCC(C)Br (stereo not given)
inactive: [2] | [1]

NCCc1ccc(O)cc1
inactive: [2]

CP(=O)(O)CCC(N)C(=O)O (stereo not given)
inactive: [3] | [4] | [5] | [6] | [7] | [8] | [9] | [10] | [11] | [12]

O=C(O)CNCP(=O)(O)O
inactive: [13] | [14] | [15] | [16] | [17] | [18] | [19] | [20]

CCOP(=O)(OCC)SCSCC
active: [16] 78.3 µM
not listed: [1] | [2]
inactive: all other assays above

CCCCC(CC)COC(=O)c1cc(Br)c(Br)c(Br)c1Br (stereo not given)
active: [13] 18.8 µM | [14] 15.1 µM

CP(=O)(O)CC[C@H](N)C(=O)O
inactive: [13] | [14]

C/C(=C/C=C/[C@@H](C)C(=O)O)[C@H]1CN[C@H](C(=O)O)[C@H]1CC(=O)O
active: [13] 1.28 µM
inactive: [13] | [14] | [3] | [4] | [5] | [6] | [7] | [8] | [9] | [10] | [11] | [12]

CC(=O)[O-].CC(=O)[O-].O.O.O.[Pb+2]
active: [13] 18.5 µM | [14] 24 µM
not listed: [1] | [2]
inactive: all other assays above

NCCc1cc(O)c(O)cc1O
active: [13] 4.29 µM | [14] 9.87 µM

C[n+]1ccc(-c2cc[n+](C)cc2)cc1
active: [13] 1.18 µM | [14] 2.34 µM | [16] 29.8 µM | [17] 0.966 µM | [18] 0.989 µM | [19] 1.01 µM | [20] 14.4 µM | [5] 1.98 µM
not listed: [1] | [2]
inactive: all other assays above

[O-][Cl+3]([O-])([O-])O
inactive: [4] | [5] | [6] | [7] | [8] | [9] | [10] | [11] | [12]
active: [3] 0.171 µM

CC1(C)[C@@H](C=C(Cl)Cl)[C@@H]1C(=O)O[C@@H](C#N)c1ccc(F)c(Oc2ccccc2)c1
active: [13] 15 µM
not listed: [1] | [2]
inactive: all other assays above

C#CCN(C)[C@H](C)Cc1ccccc1
inactive: [14] | [15] | [16] | [17] | [18] | [19] | [20]
